Data on 2 molecules can be found in PubChem BioAssay AID588773 (The Scripps Research Institute Molecular Screening Center, 2011).

The assay is described as follows: pPAFAH inhibition and serine hydrolase selectivity, late-stage follow-up, selectivity assay for pPAFAH inhibitor project, biochemical, gel-based, FP-Rh fluorescence, mouse, HTS hit compounds (AID 588773). Particulars: gel-based competitive ABPP, proteome, MW 30 kDa protein, at 10 µM, active compounds read high.

Values without a mark were called inactive.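 The calls were made as follows: active = inhibition of plasma PAF acetylhydrolase at a set limit or more at 0.1 µM, with tenfold selectivity over all off-targets; inactive = inhibition below the limit or weaker selectivity.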

Turning to `CN(C)C(=O)Oc1noc2cc(Cl)ccc12`, the inhibition is 14%.
Under `O=C(Oc1ccc([N+](=O)[O-])cc1)N1CCC(N2CCCCC2)CC1` stands 27%.

What is called inhibition is the percentage by which the read-out fell short of the control.
